Only some compounds are listed: those with a hit (about 4.3% of all), similar ones and a draw of the others.
KKLEB cytotox = cytotoxicity in KKLEB CF airway cells, primary screen, cytotoxicity control for CF NF-kB inhibitor project, cell-based, uHTS, fluorescence assay plates. 360,000 tested, 0.36% active. KKLEB CF airway cells viability, ATPlite luminescence, overnight; hits give low values; cells stimulated with P. aeruginosa culture filtrate. activity change (cytotoxicity), % at 5 µM;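 active means corrected activity change at or below -50% at 5 µM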
TRPM1 prom inh = inhibitors of MITF-dependent TRPM1 promoter reporter, primary screen, cell-based, SK-MEL-5, single point, luciferase. SK-MEL-5 TRPM1 promoter luciferase, 24 h. inhibition, % at 12.5 µM. 330,000 tested, 0.83% active. AID 488899, 2010;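 active means mean inhibition across replicates of 60% or more, whatever share of single replicates reaches that level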
CHOP inh = inhibitors of CHOP promoter induction, primary screen, cell-based, unfolded protein response, luciferase reporter; AID 2732, 2010; 220,000 tested, 3.8% active; CHO-K1 CHOP-promoter luciferase, tunicamycin-induced, 15-18 h; inhibition, % at 10 µM;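 active means compounds that reduced the stress-induced luciferase reporter signal by more than about 70% of percent inhibition, limit read from the data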;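 further: 0% = tunicamycin plus vehicle and 100% = wells without tunicamycin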
HIF-2a inh = HIF-2a reporter inhibitors, primary screen, luminescence, 786-0 RCC cells. 786-0 RCC cells HIF-2a reporter, luciferase luminescence, overnight. inhibition, % at 18.8 µM. 360,000 tested, 0.72% active. AID 624352, 2012;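 active means inhibition of the luminescence signal of 40% or more relative to plate controls, in a single-dose primary screen at 18.75 µM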
Peg3 promoter = Peg3 promoter-driven luciferase inhibitors, primary screen, cell-based, HeLa, luciferase luminescence; HeLa PEG-Prom luciferase reporter, overnight; inhibition, % at 20 µM; 360,000 tested, 1.7% active; AID 588405, 2011;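 active means inhibition of at least 50% at 20 µM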
CF NFkB block = inhibitors of PAF-induced NF-kB signaling, primary screen, cell-based, GFP fluorescence, uHTS; KKLEB NF-kB-GFP reporter, GFP fluorescence overnight; inhibition, % at 5 µM; 360,000 tested, 0.86% active;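 active means at least 50% inhibition at 5 µM, scaled per plate between neutral and stimulator controls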;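 further: PAF is a Pseudomonas aeruginosa culture filtrate used as stimulus; plate controls were PAF-stimulated DMSO wells for no effect and unstimulated DMSO wells for full effect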
CHOP confirm = retest of CHOP induction inhibitors, confirmation, cell-based | CHO-CHOP promoter luciferase reporter, tunicamycin-induced, luminescence | 2,100 tested, 45% active | inhibition, % at 10 µM | shares compounds with CHOP inh;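 active means mean of three repeat readings of reporter signal inhibition above a set limit, cut at about 70% in these data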;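 further: 0% = tunicamycin plus vehicle and 100% = wells lacking tunicamycin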
Numbers without * were called inactive; nt = no result shown.

SMILES	KKLEB cytotox	TRPM1 prom inh	CHOP inh	HIF-2a inh	Peg3 promoter	CF NFkB block	others
Cc1sc(-n2c(C)cc(C=C3C(=O)NC(=O)NC3=O)c2C)c(C#N)c1C	nt	nt	80.2*	nt	nt	nt
Cc1ccc(N2C(=O)NC(=O)/C(=C\C=C\c3ccco3)C2=O)cc1C	-38.1	89.9*	110.4*	75.5*	75.9*	79.7*	CHOP confirm=104.1*
Cc1cc(/C=C2\C(=O)NC(=O)N(c3ccc(Cl)cc3)C2=O)c(C)n1-c1sc2c(c1C#N)CCCC2	-10.1	0.6	-22.0	2.3	16.9	-3.3
C=C1C(=O)O[C@@H]2C[C@@H](C)[C@@H]3C=CC(=O)[C@@]3(C)[C@@H](OC(=O)CC(=O)O[C@H]3[C@@H]4C(=C)C(=O)O[C@@H]4C[C@@H](C)[C@@H]4C=CC(=O)[C@]43C)[C@H]12	-36.6	98.3*	107.8*	97.4*	105.1*	80.5*
C/C=C(/C)C(=O)O[C@H]1C(C)=C2[C@H]([C@@H]1OC(=O)CCCCCCC)[C@@](C)(OC(C)=O)C[C@H](OC(=O)CCC)[C@@]1(O)[C@H]2OC(=O)[C@@]1(C)O	nt	nt	31.7	nt	nt	nt
Cc1ccc(/C=C2/C(=O)NC(=O)N(Cc3ccc(F)cc3)C2=O)o1	nt	nt	89.2*	nt	nt	nt
Cn1c(O)c(/C=C2/C=CC=N2)c(=O)[nH]c1=O	2.3	-0.6	-0.8	14.2	11.4	2.1
O=C1NC(=O)C(=Cc2ccc(-c3ccc(F)cc3O)o2)C(=O)N1	-5.0	46.3	nt	48.1*	8.5	39.3
FC(F)(F)c1ccc(NC2=NCCCS2)cc1	-1.7	-19.9	nt	-154.2	-58.6	2.6
Cc1ccc(C[n+]2c(-c3ccc(C)cc3)cc(-c3ccc(C)cc3)cc2-c2ccc(C)cc2)cc1	-63.7*	95.7*	nt	89.9*	96.7*	57.3*
NC(CP(=O)(O)O)C(=O)O (stereo unspecified)	nt	nt	-25.3	nt	nt	nt
COC(=O)C1=C(c2cccc(OC)c2OC)C[C@@H]2CC[C@H]1N2C(=O)NCCNC(C)=O	3.1	-14.4	nt	8.5	-10.9	7.9
Cc1cc(Oc2cc(NN3CCCCC3)c([N+](=O)[O-])cc2[N+](=O)[O-])ccc1[N+](=O)[O-]	-0.6	11.7	nt	18.1	24.7	16.4
CCn1c(O)c(C(c2ccccn2)c2c(O)n(CC)c(=S)[nH]c2=O)c(=O)[nH]c1=S	9.6	-2.3	3.7	8.7	0.2	-13.6
Cc1[nH]c2ccccc2c1CCNCc1cccnc1	2.8	-2.6	nt	16.2	-5.8	-11.5
CCn1c(O)c(C=Nc2ccc(S(N)(=O)=O)cc2)c(=O)n(CC)c1=S	-14.1	32.6	25.1	28.5	1.7	48.7
C/C(=N\N1CCCCC1c1cccnc1)c1c(O)n(C2CCCCC2)c(=S)[nH]c1=O (stereo unspecified)	-11.6	-11.1	30.5	32.5	29.2	22.3
COC1C(O)C(C)OC(OC2CCC3(C)C(CCC4C3C(O)CC3(C)C(C5=CC(=O)OC5)CCC43O)C2)C1O (stereo unspecified)	-41.0	73.3*	nt	73.9*	100.4*	85.9*
CCOP(=O)(OCC)C(NC(=O)Cc1ccccc1)C(Cl)(Cl)Cl (stereo unspecified)	4.4	2.7	22.0	6.4	6.8	5.0
O=c1[nH]c2ccccc2n1C1CCN(C(c2cccc3ccccc23)c2nnnn2-c2ccc3c(c2)OCCO3)CC1 (stereo unspecified)	-85.3*	nt	nt	-18.8	70.7*	84.5*
CCCCCCCn1c(=O)c(C(=O)Nc2cnccn2)c(O)c2ccccc21	-0.9	55.3	98.1*	-4.7	28.7	2.6	CHOP confirm=116.5*
O=c1[nH]c2ccccc2n1C1CCN(CCCC(c2ccc(F)cc2)c2ccc(F)cc2)CC1	5.5	7.9	-0.3	-6.3	8.0	0.8	CHOP confirm=116.9*
CC1CC(C)(O)CC(C(O)CC2CC(=O)NC(=O)C2)C1=O (stereo unspecified)	-0.1	67.4*	nt	54.7*	96.5*	91.4*
Cc1ccc(N2C(=O)NC(=O)/C(=C\C=C\c3ccco3)C2=O)cc1	-5.5	101.8*	106.2*	42.2*	46.7	52.1*	CHOP confirm=131.9*
O=C(CCN1CC=C(c2ccccc2)CC1)NCc1ccccc1	6.0	nt	nt	0.8	-4.5	2.8
SMILES	KKLEB cytotox	TRPM1 prom inh	CHOP inh	HIF-2a inh	Peg3 promoter	CF NFkB block	others
CCOC(=O)c1c(C)n(Cc2ccco2)c2c1cc(O)c1ccccc12	-1.2	3.4	100.7*	2.5	-21.5	3.3	CHOP confirm=-49.4
CCN(CC)C(=O)c1ccc(NC(=O)c2cccc(C(F)(F)F)c2)cc1	-1.7	-15.2	30.4	-31.7	-28.6	1.0
O=C(Nc1cccc(C(F)(F)F)c1)OC1CN2CCC1CC2 (stereo unspecified)	-2.0	12.2	nt	12.0	19.5	-4.3
O=C1NCN(c2ccccc2)C12CCNCC2	5.8	-4.4	100.9*	-48.5	7.4	1.7	CHOP confirm=9.9
CC(=NCc1cccnc1)c1c(O)n(-c2ccccc2C)c(=O)[nH]c1=O	4.8	-1.2	-47.9	2.0	11.2	3.4
CN1/C(=C\C=C\C2=[N+](C)c3ccc4ccccc4c3C2(C)C)C(C)(C)c2ccccc21	nt	nt	108.1*	nt	nt	nt	CHOP confirm=125.0*
CC(C)CCn1c(N)c(C(=O)NCc2cccs2)c2nc3ccccc3nc21	13.8	0.7	95.5*	0.2	24.9	-4.0
CC(C)OCCCNC(=O)c1c(N)n(Cc2cccs2)c2nc3ccccc3nc12	-2.2	16.7	104.8*	18.5	34.5	9.2	CHOP confirm=58.1
COc1ccc(NC2=NC(C)(C)CS2)cc1	5.8	-96.0	1.0	-203.0	-165.8	-5.4
COc1ccc(CN2C(=O)NC(=O)/C(=C/c3ccc([N+](=O)[O-])o3)C2=O)cc1	nt	nt	1.9	nt	nt	nt
Cc1ccc2c(c1)CC1(CN2C)C(=O)NC(=O)N(CCC2=CCCCC2)C1=O (stereo unspecified)	-2.2	3.5	107.2*	7.8	6.7	-8.5	CHOP confirm=25.2
O=C1C(=O)c2ccccc2-c2ccccc21	5.1	109.8*	107.0*	97.7*	101.5*	83.3*
Cc1nc2ccccc2c(=O)n1-c1c(Cl)cccc1Cl	-4.6	nt	nt	8.5	29.0	0.8
CCC(=NCc1ccc(F)cc1)c1c(O)n(C)c(=O)n(C)c1=O	-7.4	13.9	58.2	23.3	10.6	18.6
